Data: PubChem BioAssay (NCATS)
Results filed as inconclusive are left out. A call without a number means that no potency is given here. Activity calls are given as the source filed them. Calls come from the whole dose curve; as a rule, active = well fitted curve in the direction sought with a large enough effect; inconclusive = small, poorly fitted or top-dose-only effect, or another doubt; inactive = no such curve, though single readings can be large; an effect the other way counts as inactive or inconclusive.

Legend:
[1] = target: Aldehyde dehydrogenase, mitochondrial (Homo sapiens) (UniProt P05091); assay: qHTS for Inhibitors of the Aldehyde Dehydrogenase Family (ALDH2) Primary screen (AID 2061308); note: nearly all actives have a fitted effect of over 55% in size
[2] = target: Retinaldehyde dehydrogenase 3 (Homo sapiens) (UniProt P47895); assay: qHTS for Inhibitors of the Aldehyde Dehydrogenase Family (ALDH1A3) Primary screen (AID 2061315)

For CN(C)CCOC(C)(c1ccccc1)c1ccc(Cl)cc1 (centres undefined), the Potency [1] was “inactive” and the Potency [2] was “inactive”.

With O=C(Nc1ccccc1)C1CCN(c2nc(-c3ccc(Br)cc3)cs2)CC1 the Potency [1] was “inactive” and the Potency [2] was “inactive”.

For CCC1=CC2CN(C1)Cc1c([nH]c3ccccc13)[C@@](C(=O)OC)(c1cc3c(cc1OC)N(C)[C@H]1[C@@](O)(C(=O)OC)[C@H](OC(C)=O)[C@]4(CC)C=CCN5CC[C@]31[C@@H]54)C2 (some centres undefined), the Potency [1] was “inactive” and the Potency [2] was “inactive”.

For C=C1C(=O)O[C@@H]2/C=C(\CO)CC/C=C(/C=O)C[C@@H](O)[C@@H]12, the Potency [1] was “inactive” and the Potency [2] was “inactive”.

For O=C(Nc1ccc2ccccc2c1)Nc1nnc(-c2ccccc2F)s1, the Potency [1] was “inactive” and the Potency [2] was “inactive”.

With Cc1cc(S(=O)(=O)Nc2cnccc2C(=O)Nc2nc(-c3ccccc3)cs2)c(C)o1 the Potency [1] was “inactive” and the Potency [2] was “inactive”.

For CC(C)COc1ccc(-c2ccc(=O)n(CC(=O)NCCc3ccccc3)n2)cc1, the Potency [1] was “inactive” and the Potency [2] was “inactive”.

For Cc1cc(C)nc(NC(=S)N2CCN(c3ccc(C(F)(F)F)cc3Cl)CC2)c1, the Potency [1] was “inactive” and the Potency [2] was “inactive”.

In the case of COc1cccc(-c2ccc3ncnc(NCc4cccc(C)c4)c3c2)c1, the Potency [1] is reported as “inactive” and the Potency [2] is reported as “inactive”.

In the case of O=c1c2ccccc2nc2sc(Nc3ccc4c(c3)CCC4)nn12, the Potency [1] is reported as “inactive” and the Potency [2] is reported as “inactive”.

For N/C(=N\c1nnc(-c2ccncc2)s1)Nc1ccc(Cl)c(Cl)c1, the Potency [1] was “inactive” and the Potency [2] was “inactive”.

For CO[C@H]1C[C@@H]2CC[C@@H](C)[C@@](O)(O2)C(=O)C(=O)N2CCCC[C@H]2C(=O)O[C@H]([C@@H](C)C[C@@H]2CC[C@@H](O)[C@H](OC)C2)CC(=O)[C@H](C)/C=C(\C)[C@@H](O)[C@@H](OC)C(=O)[C@H](C)C[C@H](C)/C=C/C=C/C=C/1C, the Potency [1] was “inactive” and the Potency [2] was “inactive”.
